Bioassay records as filed in PubChem BioAssay.
The list is not random: actives were taken first. Their share in the collection is about 1.2%.
RGS7-Gao: human RGS7-Galphao interaction regulation; P09471; Multiplexed bead flow cytometry, RGS7-Galphao binding; actives lie on both sides; binding response (% of control), % at 10 µM; actives 0.35% (n = 220,000); AID 1439; in the data active means binding response below about 49% or above about 150%; inconclusive means no clear call, values can overlap the other calls; inactive means in between;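 further: fluorescent Galphao held in activated GDP-AlF4 state binding bead-coupled RGS7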
RGS8-Gao reg: human RGS8-Galphao interaction regulation. P09471. multiplexed bead flow cytometry, RGS8-Galphao binding; actives lie on both sides. response (percent of control binding), % at 10 µM. actives 0.34% (n = 220,000); in the data active means response below about 60% or above about 140%; inactive means in between;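 further: Galphao activated as the GDP aluminium fluoride complex binding bead-coupled RGS8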
Avidin bead fluor: compound fluoresces at 488/530 nm on avidin beads | compound fluorescence 488/530 nm, flow cytometry; stronger effect = higher value | fluorescence (KMESF) at 10 µM | actives 0.38% (n = 220,000); in the data active means fluorescence above about 47
RGS16-Gao: modulates binding between human RGS16 and Galphao; O15492+P09471; bead-based flow cytometry RGS16-Galphao binding, fluorescence; actives lie on both sides; binding response (% of control), % at 10 µM; actives 0.38% (n = 220,000);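 further: Galphao activated by GDP with aluminum fluoride before binding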
GSH fluor: GSH bead compound fluorescence profile. GSH beads flow cytometry, compound fluorescence 488/530 nm; stronger effect = higher value. fluorescence (KMESF) at 10 µM. actives 0.25% (n = 190,000). AID 1776; in the data active means fluorescence above about 89;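 further: glutathione beads carrying GST-tagged Bcl family fusion proteins plus one bare bead set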
RGS4-Gao reg: human RGS4-Galphao interaction regulation; actives 0.33% (n = 220,000); binding response (% of control), % at 10 µM; Multiplexed bead flow cytometry, RGS4-Galphao binding; actives lie on both sides; P09471; in the data active means binding response below about 49% or above about 150%; inactive means in between;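 further: fluorescent Galphao activated with aluminum fluoride binding bead-coupled RGS4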
RGS4-Gao HTS: RGS4-Galphao interaction regulator (human) | shares compounds with RGS16-Gao | multiplexed bead flow cytometry, RGS–Galpha-o binding | RGS4–Galpha-o binding response, % at 10 µM | actives 99% (n = 1,600) | AID 1504;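 further: fluorescently labeled Galpha-o bound to GDP with aluminium fluoride binding biotinylated RGS beads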
Target sequence (P09471 whole entry, looked up): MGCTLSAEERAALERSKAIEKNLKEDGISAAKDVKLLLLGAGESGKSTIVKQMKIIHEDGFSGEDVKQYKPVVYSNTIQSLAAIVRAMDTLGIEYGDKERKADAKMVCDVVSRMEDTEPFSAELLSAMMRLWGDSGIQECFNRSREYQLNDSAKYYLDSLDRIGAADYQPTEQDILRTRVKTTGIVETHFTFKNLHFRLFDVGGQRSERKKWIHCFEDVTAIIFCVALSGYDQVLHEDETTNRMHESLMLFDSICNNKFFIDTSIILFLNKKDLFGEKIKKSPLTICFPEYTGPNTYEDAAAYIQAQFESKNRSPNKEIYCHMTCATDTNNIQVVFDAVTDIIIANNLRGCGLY
Target sequence (P49798 whole entry, looked up): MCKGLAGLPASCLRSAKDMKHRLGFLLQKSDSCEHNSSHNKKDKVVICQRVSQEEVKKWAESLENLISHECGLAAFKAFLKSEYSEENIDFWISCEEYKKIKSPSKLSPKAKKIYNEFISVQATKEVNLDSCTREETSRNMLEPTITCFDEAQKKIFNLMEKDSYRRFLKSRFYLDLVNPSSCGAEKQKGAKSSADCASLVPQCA
Biotin-avidin: biotin-avidin bead binding disruption counter-screen; 1,700 tested, under 10 active; AID 1783; streptavidin beads, fluorescein-biotin binding, flow cytometry; shares compounds with RGS16-Gao; inhibition, % at 10 µM;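 active means inhibition above 50%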;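 further: median green fluorescence of gated singlet beads compared with DMSO control wells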
RGS8-Gao single: RGS8-Galphao interaction regulation, single point confirmation; binding response (% of control), % at 10 µM; bead-based flow cytometry RGS8-Galphao binding, fluorescence; actives lie on both sides; shares compounds with RGS16-Gao; actives 3% (n = 1,700); AID 1836; in the data active means binding response below about 72% or above about 130%; inactive means in between;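 further: Galphao activated as GDP AlF4 complex before binding bead RGS8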
RGS7-Gao confirm: RGS7-Galphao interaction regulation, single point confirmation. AID 1837. actives 7.8% (n = 1,700). response (percent of control binding), % at 10 µM. shares compounds with RGS16-Gao. bead-based flow cytometry RGS7-Galphao binding; actives lie on both sides; in the data active means response below about 75% or above about 130%; inactive means in between;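 further: fluorescent Galphao activated with GDP and aluminum fluoride binding bead-coupled RGS7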
RGS16-Gao conf: confirmation of regulators of human RGS16-Galphao interaction; shares compounds with RGS16-Gao; bead-based flow cytometry, RGS16-Galphao binding; actives lie on both sides; response (% of control binding), % at 10 µM; actives 4% (n = 1,700); AID 1838; in the data active means response below about 74% or above about 130%; inactive means in between;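 further: Galphao activated as the GDP aluminium fluoride complex binding bead-coupled RGS16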
RGS4-Gao single: RGS4-Galphao interaction regulation, single point confirmation. shares compounds with RGS16-Gao. RGS4-Galphao binding, multiplexed bead flow cytometry; actives lie on both sides. binding response (% of control), % at 10 µM. actives 4% (n = 1,700). AID 1840; in the data active means binding response below about 74% or above about 130%; inactive means in between
RGS19-Gao single: RGS19-Galphao interaction regulation, single point confirmation; shares compounds with RGS16-Gao; actives 5% (n = 1,700); bead-based flow cytometry RGS19-Galphao binding; actives lie on both sides; response (percent of control binding), % at 10 µM; in the data active means response below about 50% or above about 160%; inactive means in between
Each line names hits and unclear results; the compound was inactive in the other large screens (follow-up assays come after a bar, where shown); [ ] = remark or other dose. Unless noted, how the calls were made is not given here.

CSC1=NSC2=NC(=O)/C(=C/c3coc4ccc(O)cc4c3=O)C(=N)N12	none
O=C(c1cnsn1)N1CCN(c2ccccc2)CC1	RGS7-Gao 247.6[activator], Avidin bead fluor 163 | RGS4-Gao HTS 118.5 | Biotin-avidin inactive | RGS8-Gao single inactive | RGS7-Gao confirm inactive | RGS16-Gao conf inactive | RGS4-Gao single inactive | RGS19-Gao single inactive
CCOC(=O)C1CCCN(C(=O)C(C)Oc2ccc(Cl)cc2Cl)C1 (configuration not stated)	none
Cn1cc(-c2nnnn2-c2ccc(Cl)cc2)c(=O)c2ccccc21	RGS8-Gao reg 143.7[activator] | RGS4-Gao HTS 129.7 | Biotin-avidin inactive | RGS8-Gao single inactive | RGS7-Gao confirm inactive | RGS16-Gao conf inactive | RGS4-Gao single inactive | RGS19-Gao single inactive
O=C(O)CSc1nc2ccccc2o1	none
Cc1cc(C)cc(N(C(=O)Cc2cccs2)C(C(=O)NC2CCCC2)c2ccc(C)o2)c1 (configuration not stated)	none (no result: RGS7-Gao, RGS8-Gao reg, Avidin bead fluor, RGS16-Gao, RGS4-Gao reg) | Biotin-avidin inactive | RGS8-Gao single inactive | RGS7-Gao confirm inactive | RGS16-Gao conf inactive | RGS4-Gao single inactive | RGS19-Gao single inactive
O=C(c1ccco1)N1CCN(S(=O)(=O)c2ccc(Cl)s2)CC1	none (no result: RGS7-Gao, RGS8-Gao reg, Avidin bead fluor, RGS16-Gao, RGS4-Gao reg) | Biotin-avidin inactive | RGS8-Gao single inactive | RGS7-Gao confirm inactive | RGS16-Gao conf inactive | RGS4-Gao single inactive | RGS19-Gao single inactive
Cc1ccc(OCc2nnc(SCCN3CCOCC3)n2C)cc1	none
O=C(O)c1cc([N+](=O)[O-])c(NCc2cccnc2)c([N+](=O)[O-])c1	none
COc1ccc(NC(=O)N2CCN(C(=O)C(Cc3ccc(F)cc3)NC(C)=O)CC2)cc1 (configuration not stated)	none
S=C(Nc1ccccc1Cl)NC1CCCCCC1	none
Cc1nn(-c2ccccc2)c(N)c1Sc1cccc([N+](=O)[O-])c1	RGS16-Gao 202[activator] | RGS4-Gao HTS 111 | Biotin-avidin inactive | RGS8-Gao single inactive | RGS7-Gao confirm inactive | RGS16-Gao conf inactive | RGS4-Gao single inactive | RGS19-Gao single inactive
Cc1c(C(=O)/C=C/N(C)C)nnn1-c1ccc(Cl)cc1C#N	RGS7-Gao inconclusive (no result: GSH fluor)
Cc1ccc(C(=O)N/N=C2\SCC(=O)N2c2cc(C)ccc2C)cc1	RGS16-Gao 22.0 | RGS4-Gao HTS 81.4 | Biotin-avidin inactive | RGS8-Gao single inactive | RGS7-Gao confirm inactive | RGS16-Gao conf inactive | RGS4-Gao single inactive | RGS19-Gao single inactive
Cc1cc(C)c(S(=O)(=O)Nc2ccc(O)cc2)c(C)c1	RGS8-Gao reg 141[activator] | RGS4-Gao HTS 126 | Biotin-avidin inactive | RGS8-Gao single inactive | RGS7-Gao confirm inactive | RGS16-Gao conf inactive | RGS4-Gao single inactive | RGS19-Gao single inactive
CCN(CC)Cc1c(-c2ccccc2)[nH]c2ccc(C)cc2c1=O	RGS8-Gao reg 142[activator] | RGS4-Gao HTS 110 | Biotin-avidin inactive | RGS8-Gao single inactive | RGS7-Gao confirm inactive | RGS16-Gao conf inactive | RGS4-Gao single inactive | RGS19-Gao single inactive
Cc1oc(C(C)(C)C)cc1C(N)=O	RGS7-Gao inconclusive (no result: GSH fluor)
